Reference: PubChem BioAssay (Tox21)
“And” between values parts separate entries of the source, which are not always exact repeats. Equal entries are not always repeated. Unmarked numbers belong to inactive results. Records with an inconclusive call do not appear. Entries that show only a call come without a potency. The source made the active and inactive calls. The call rests on the fitted dose curve; in most records, active means well fitted curve in the direction sought with a large enough effect in the repeat runs; inconclusive means weak or mixed curves; inactive means no such curve, though single readings can be large; an effect the other way counts as inactive or inconclusive.

Columns and labels:
[1] = Caspase-3/7 induction in HepG2 cells by small molecules, qHTS assay (AID 1346978); further: nearly all actives have a fitted effect of over 15% in size; further: potency means the concentration at half of the fitted maximal effect
Summary of the method: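 Wild-type HepG2 cells, 2,000/well, settled 5 hr at 37 C and 5% CO2, then compound-treated for 17 hr; caspase-3/7 activity read by luminescent Caspase-Glo 3/7 after 30 min at room temperature.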

[2] = Caspase-3/7 induction in CHO-K1 cells by small molecules, qHTS cell viability counter screen (AID 1346979); further: nearly all actives have a fitted effect of over 35% in size; further: potency means the concentration at half of the fitted maximal effect
Summary of the method: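 CellTiter-Fluor viability check, qHTS format: wild-type CHO-K1, 16hr compound treatment, 1hr reagent incubation, fluorescence read.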

[3] = Caspase-3/7 induction in HepG2 cells by small molecules, qHTS cell viability counter screen (AID 1346981); further: nearly all actives have a fitted effect of over 30% in size; further: potency means the concentration at half of the fitted maximal effect
Summary of the method: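 Steps: seed 2,000 HepG2 cells per well; incubate 5 hr at 37 C; pin-add compounds in DMSO; incubate 16 hr; add CellTiter-Fluor; after 1 hr at 37 C and 5% CO2, read fluorescence.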

[4] = target: Nuclear receptor subfamily 1 group I member 2 (Homo sapiens) (UniProt O75469); experiment: Human pregnane X receptor (PXR) small molecule agonists, qHTS assay (AID 1346982); further: nearly all actives have a fitted effect of over 35% in size; further: potency means the concentration at half of the fitted maximal effect
Summary of the method: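 Agonist mode qHTS: PXR-Luc HepG2 cells plated 5 hr before DMSO-dissolved compounds were pinned in, cultured 24 hr at 37 C, 5% CO2; ONE-Glo luminescence readout.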

[5] = target: Cytochrome P450 2D6 (Homo sapiens) (UniProt P10635); experiment: Cytochrome P450 Family 2 Subfamily D Member 6 (CYP2D6) small molecule antagonists: luciferase reporter qHTS assay (AID 1671196); further: nearly all actives have a fitted effect of over 50% in size; further: potency means the concentration at half of the fitted maximal effect
Summary of the method: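 P450-Glo format: CYP2D6 converts a proluciferin substrate to luciferin in an NADPH-driven reaction lasting 1 h at room temperature. Light output, proportional to CYP2D6 activity, reflects interference by test chemicals.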

[6] = target: Cytochrome P450 2C19 (Homo sapiens) (UniProt P33261); experiment: Cytochrome P450 Family 2 Subfamily C Member 19 (CYP2C19) small molecule antagonists: luciferase reporter qHTS assay (AID 1671197); further: nearly all actives have a fitted effect of over 65% in size; further: potency means the concentration at half of the fitted maximal effect
Summary of the method: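 Compounds were tested on CYP2C19 activity via proluciferin conversion to luciferin. The 37C, 1 h reaction followed NADPH addition; detection reagent stopped it.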

[7] = target: Cytochrome P450 2C9 (Homo sapiens) (UniProt P11712); experiment: Cytochrome P450 Family 2 Subfamily C Member 9 (CYP2C9) small molecule antagonists: luciferase reporter qHTS assay (AID 1671198); further: nearly all actives have a fitted effect of over 50% in size; further: potency means the concentration at half of the fitted maximal effect
Summary of the method: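 P450-Glo proluciferin substrate with CYP2C9 enzyme; 10 min RT preincubation, then NADPH regeneration 1 h at 37C; luciferin detection reagent 20 min RT, luminescence in relative luminescence units.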

[8] = Caspase-3/7 induction in CHO-K1 cells by small molecules, qHTS assay (AID 1346980); further: nearly all actives have a fitted effect of over 15% in size
Summary of the method: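 Wild-type CHO-K1 cells exposed to compounds for 17hr at 37 C, 5% CO2. Caspase-3/7 activity then measured by Caspase-Glo 3/7 luminescence after 30min at room temperature.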

[9] = target: Nuclear receptor subfamily 1 group I member 2 (Rattus norvegicus) (UniProt Q9R1A7); experiment: Rat pregnane X receptor (rPXR) activation by small molecules, qHTS assay (AID 1346983); conditions: rPXR luciferase reporter cells, One-Glo luminescence, 24 h; max activation: active compounds read high; further: nearly all actives have a fitted effect of over 20% in size
Summary of the method: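 Cell-based rPXR activation assay: rPXR cells, 2,000 per well, rested 5hr at 37 C, then exposed to compounds in DMSO for 24 hr at 37 C. Luciferase activity read by One-Glo luminescence after 30 min at room temperature.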

[10] = target: Nuclear receptor subfamily 1 group I member 2 (Homo sapiens) (UniProt O75469); experiment: CYP3A4 induction through human pregnane X receptor (PXR) by small molecules, qHTS assay (AID 1346984); further: nearly all actives have a fitted effect of over 40% in size; further: potency means the concentration at half of the fitted maximal effect
Summary of the method: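 Steps: seed DPX-2 cells, 5 hr at 37C; pin-transfer compounds; 24 hr at 37C; add Luciferin-IPA (3uM final), 3 hr at 37C; add One-Glo, 30 min RT; read luminescence.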

Cytochrome P450 2C19 (Homo sapiens), sequence (P33261 whole entry, looked up): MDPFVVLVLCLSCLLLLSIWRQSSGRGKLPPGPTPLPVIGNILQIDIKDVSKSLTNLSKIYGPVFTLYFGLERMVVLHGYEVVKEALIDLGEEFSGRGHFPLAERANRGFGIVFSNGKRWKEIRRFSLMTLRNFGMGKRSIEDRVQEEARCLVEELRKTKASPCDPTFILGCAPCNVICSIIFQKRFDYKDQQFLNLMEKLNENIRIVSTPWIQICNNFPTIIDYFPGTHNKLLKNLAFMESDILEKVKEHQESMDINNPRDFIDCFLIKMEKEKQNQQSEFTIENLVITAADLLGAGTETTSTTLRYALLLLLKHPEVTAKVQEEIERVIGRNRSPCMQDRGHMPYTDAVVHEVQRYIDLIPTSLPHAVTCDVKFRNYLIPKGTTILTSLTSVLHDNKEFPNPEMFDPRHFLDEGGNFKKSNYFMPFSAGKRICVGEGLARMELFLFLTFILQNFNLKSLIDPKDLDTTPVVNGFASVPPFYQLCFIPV
Nuclear receptor subfamily 1 group I member 2 (Rattus norvegicus), sequence (Q9R1A7 whole entry, looked up): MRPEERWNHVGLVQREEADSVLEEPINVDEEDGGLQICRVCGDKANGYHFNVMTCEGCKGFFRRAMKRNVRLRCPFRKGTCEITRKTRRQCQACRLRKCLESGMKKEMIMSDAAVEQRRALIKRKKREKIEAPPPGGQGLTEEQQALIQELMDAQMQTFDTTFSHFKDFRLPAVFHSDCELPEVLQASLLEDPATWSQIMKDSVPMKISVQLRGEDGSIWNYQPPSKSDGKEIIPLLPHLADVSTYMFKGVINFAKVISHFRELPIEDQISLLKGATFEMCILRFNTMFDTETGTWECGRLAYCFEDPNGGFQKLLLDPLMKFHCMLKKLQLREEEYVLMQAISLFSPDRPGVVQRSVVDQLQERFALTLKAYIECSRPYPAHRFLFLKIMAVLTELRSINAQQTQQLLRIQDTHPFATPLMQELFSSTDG
Nuclear receptor subfamily 1 group I member 2 (Homo sapiens), sequence (O75469 whole entry, looked up): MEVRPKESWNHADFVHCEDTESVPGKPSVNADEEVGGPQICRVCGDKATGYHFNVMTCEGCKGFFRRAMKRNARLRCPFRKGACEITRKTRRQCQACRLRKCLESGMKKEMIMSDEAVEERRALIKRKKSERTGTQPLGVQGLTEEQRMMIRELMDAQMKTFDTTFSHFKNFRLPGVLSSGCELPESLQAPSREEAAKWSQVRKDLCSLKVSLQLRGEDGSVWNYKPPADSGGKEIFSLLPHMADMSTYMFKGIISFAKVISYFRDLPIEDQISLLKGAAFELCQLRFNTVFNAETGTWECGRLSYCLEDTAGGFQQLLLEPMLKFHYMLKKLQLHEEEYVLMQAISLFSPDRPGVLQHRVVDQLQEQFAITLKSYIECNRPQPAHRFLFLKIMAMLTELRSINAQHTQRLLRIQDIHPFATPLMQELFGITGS
Cytochrome P450 2C9 (Homo sapiens), sequence (P11712 whole entry, looked up): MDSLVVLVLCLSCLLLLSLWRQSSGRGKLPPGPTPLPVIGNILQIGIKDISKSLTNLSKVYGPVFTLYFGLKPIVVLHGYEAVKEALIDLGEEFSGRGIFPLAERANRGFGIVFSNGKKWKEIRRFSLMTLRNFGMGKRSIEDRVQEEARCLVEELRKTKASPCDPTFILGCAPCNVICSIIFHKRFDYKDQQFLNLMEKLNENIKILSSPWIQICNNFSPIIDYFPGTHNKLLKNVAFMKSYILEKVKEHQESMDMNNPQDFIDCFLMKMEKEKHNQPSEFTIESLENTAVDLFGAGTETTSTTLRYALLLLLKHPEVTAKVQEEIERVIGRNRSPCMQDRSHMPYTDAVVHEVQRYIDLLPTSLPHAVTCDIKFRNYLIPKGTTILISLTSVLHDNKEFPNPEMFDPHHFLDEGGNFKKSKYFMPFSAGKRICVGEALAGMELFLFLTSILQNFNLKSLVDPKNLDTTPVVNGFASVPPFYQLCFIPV
Cytochrome P450 2D6 (Homo sapiens), sequence (P10635 whole entry, looked up): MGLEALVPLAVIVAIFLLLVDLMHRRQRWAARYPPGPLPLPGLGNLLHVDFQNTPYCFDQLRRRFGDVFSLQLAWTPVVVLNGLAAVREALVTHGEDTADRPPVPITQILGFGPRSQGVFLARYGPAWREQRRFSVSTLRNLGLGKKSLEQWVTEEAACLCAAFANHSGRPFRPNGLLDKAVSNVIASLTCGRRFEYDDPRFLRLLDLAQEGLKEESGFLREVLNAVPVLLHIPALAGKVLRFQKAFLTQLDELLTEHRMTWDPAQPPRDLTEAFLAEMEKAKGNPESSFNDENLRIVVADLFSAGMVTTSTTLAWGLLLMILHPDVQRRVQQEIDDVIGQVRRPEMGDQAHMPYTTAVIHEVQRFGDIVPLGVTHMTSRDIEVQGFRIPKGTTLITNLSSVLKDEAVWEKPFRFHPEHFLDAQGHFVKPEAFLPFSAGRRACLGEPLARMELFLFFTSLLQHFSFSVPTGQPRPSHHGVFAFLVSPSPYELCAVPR

O=C1OC(=O)c2cccc3cccc1c23
Potency [1]: inactive
Potency [2]: inactive
Potency [3]: inactive
Potency [4]: 19.5 µM (active)
Potency [5]: inactive
Potency [6]: inactive
Potency [7]: inactive

COc1cccc(OC)c1O
Potency [1]: inactive
Potency [2]: inactive
Potency [3]: inactive
Potency [4]: inactive
Potency [5]: 6.33 µM (active)
Potency [6]: 39.9 µM (active)
Potency [7]: 35.6 µM (active)

O=C1c2c(O)ccc([N+](=O)[O-])c2C(=O)c2c([N+](=O)[O-])ccc(O)c21
Potency [1]: inactive
Potency [2]: 12.1 µM (active)
Potency [3]: 24.1 µM (active)
Potency [4]: inactive
Potency [5]: 31.4 µM (active)
Potency [6]: 12.5 µM (active)
Potency [7]: 28 µM (active)

CC1=CCC(=O)O1
Potency [1]: inactive
Potency [2]: inactive
Potency [3]: inactive
Potency [4]: inactive
Potency [5]: inactive
Potency [6]: inactive
Potency [7]: inactive

Cc1ccc(N)cc1O
Potency [1]: inactive
Potency [2]: 52.9 µM (active)
Potency [3]: inactive
Potency [4]: 34.4 µM (active)
Potency [5]: 3.66 µM (active)
Potency [6]: 3.56 µM (active)
Potency [7]: 21.8 µM (active)

O=C(NO)c1ccccc1
Potency [1]: inactive
Potency [2]: 65.3 µM (active)
Potency [3]: inactive
Potency [4]: 29.2 µM (active)
Potency [5]: 60.2 µM (active)

CC(C)(c1cc(Br)c(O)c(Br)c1)c1cc(Br)c(O)c(Br)c1
Potency [1]: inactive
Potency [2]: 60.9 µM (active)
Potency [3]: inactive
Potency [4]: 54.3 µM (active) and 60.9 µM (active) and 57.9 µM (active)
Potency [5]: inactive
Potency [6]: 22.4 µM (active) and 35.5 µM (active)
Potency [7]: 31.6 µM (active) and 35.5 µM (active) and 30 µM (active)

CCc1ccc(C)nc1
Potency [1]: inactive
Potency [2]: inactive
Potency [3]: inactive
Potency [4]: inactive
Potency [5]: inactive
Potency [6]: inactive
Potency [7]: inactive

CC(=O)c1ccccc1N
Potency [1]: inactive
Potency [2]: inactive
Potency [3]: inactive
Potency [4]: inactive
Potency [6]: inactive
Potency [7]: inactive

C=CC(C)(CCC=C(C)C)OC(=O)/C=C/c1ccccc1 (stereo not drawn)
Potency [1]: inactive
Potency [2]: inactive
Potency [3]: inactive
Potency [4]: 61.1 µM (active)
Potency [5]: inactive
Potency [6]: 6.33 µM (active)
Potency [7]: 6.33 µM (active)

CCN(CC)CCNc1ccc(CO)c2sc3ccccc3c(=O)c12
Potency [1]: 13.3 µM (active)
Potency [2]: 23.7 µM (active)
Potency [3]: 13.3 µM (active)
Potency [4]: inactive
Potency [5]: 3.47 µM (active)
Potency [6]: inactive
Potency [7]: inactive

CCc1c(C(=O)O)c(=O)cnn1-c1ccc(Cl)cc1
Potency [1]: inactive
Potency [3]: inactive
Potency [4]: inactive
Potency [5]: inactive
Potency [6]: inactive
Potency [7]: inactive

Cc1occc1SSc1ccoc1C
Potency [1]: inactive
Potency [3]: inactive
Potency [5]: inactive
Potency [6]: inactive
Potency [7]: 56.4 µM (active)

COc1cc(C=C2CCC/C(=C\c3ccc(O)c(OC)c3)C2=O)ccc1O
Potency [2]: 29.8 µM (active)
Potency [8]: inactive
Potency [3]: 29.8 µM (active)
Potency [4]: inactive
max activation [9]: -7.88%
Potency [10]: inactive
Potency [5]: inactive
Potency [6]: 24.5 µM (active)
Potency [7]: 15.5 µM (active)

Clc1ccccc1CN1CCc2sccc2C1
Potency [2]: inactive
Potency [8]: inactive
Potency [3]: inactive

CCOC(=O)[C@@](C)(N)Cc1ccc(O)c(O)c1
Potency [1]: inactive
Potency [8]: inactive
Potency [3]: inactive
Potency [4]: inactive
max activation [9]: -0.299%
Potency [10]: inactive
Potency [5]: 8.71 µM (active)
Potency [7]: inactive

CC(CN(C)C)CN1c2ccccc2CCc2ccccc21 (stereo not drawn)
Potency [1]: inactive
Potency [8]: inactive
Potency [4]: 23.7 µM (active)
max activation [9]: -1.19%
Potency [10]: 8.91 µM (active)
Potency [5]: 3.09 µM (active)
Potency [7]: inactive

CCO[Si](CCCSSSSCCC[Si](OCC)(OCC)OCC)(OCC)OCC
Potency [1]: inactive
Potency [8]: inactive
Potency [3]: inactive
Potency [4]: inactive
Potency [5]: 35.6 µM (active)
Potency [6]: 5.03 µM (active)
Potency [7]: 12.6 µM (active)

O=C(Oc1ccccc1)c1cccc(C(=O)Oc2ccccc2)c1
Potency [1]: inactive
Potency [2]: 51.2 µM (active)
Potency [4]: 0.456 µM (active)
Potency [5]: 28.9 µM (active)
Potency [6]: 2.98 µM (active)
Potency [7]: 7.48 µM (active)

CN(C)CCCN1c2ccccc2CCc2ccccc21
Potency [1]: inactive
Potency [8]: inactive

C1CC(COCC2CO2)CCC1COCC1CO1 (stereo not drawn)
Potency [1]: inactive
Potency [8]: inactive
Potency [3]: inactive
Potency [5]: inactive

Clc1ccc(C(c2ccccc2Cl)C(Cl)Cl)cc1 (stereo not drawn)
Potency [1]: inactive
Potency [8]: inactive
Potency [3]: inactive
Potency [4]: 10.9 µM (active)
Potency [6]: 1.59 µM (active) and 776 nM (active)
Potency [7]: 20 µM (active) and 9.77 µM (active)

CC(=O)Oc1ccc(C2(c3ccc(OC(C)=O)cc3)Oc3ccccc3NC2=O)cc1
Potency [1]: inactive
Potency [8]: inactive
Potency [3]: inactive
Potency [6]: 6.92 µM (active)
Potency [7]: 2.45 µM (active)

CC(C)=CC1CC(C)CCO1 (stereo not drawn)
Potency [1]: inactive
Potency [8]: inactive
Potency [3]: inactive
Potency [4]: inactive
Potency [5]: inactive
Potency [6]: inactive
Potency [7]: inactive

CCCCCCCCCCCCCCNCCO
Potency [1]: inactive
Potency [8]: inactive
Potency [3]: inactive
Potency [4]: inactive
max activation [9]: 11.2%
Potency [10]: inactive
Potency [5]: 3.09 µM (active)
Potency [6]: inactive
Potency [7]: inactive
